{
  "source": "the supplement of paper PMC8728848",
  "assay_in_all_cases": "glycan array binding signal (z-score within array); higher = stronger binding",
  "conditions_in_all_cases": "glycan notation: IUPAC condensed, linker removed",
  "key": {"[1]": {"target": "Fuc(a1-2)Gal(b1-3)GlcNAc(b1-2)Man(a1-3)[Fuc(a1-2)Gal(b1-3)GlcNAc(b1-2)Man(a1-6)]Man(b1-4)GlcNAc(b1-4)GlcNAc", "method_in_brief": "(§1)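 From the Consortium for Functional Glycomics database, 3228 arrays were curated, keeping only those whose protein sequence was available. Binding is given as a within-array Z-score averaged across arrays sharing a protein sequence and across linkers. Negative Z-scores can be read as non-binding.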"}, "Fuc(a1-2)Gal(b1-4)GlcNAc": {"target": "Fuc(a1-2)Gal(b1-4)GlcNAc", "method_in_brief": "as §1"}, "[2]": {"target": "Fuc(a1-2)Gal(b1-4)GlcNAc(b1-2)[Fuc(a1-2)Gal(b1-4)GlcNAc(b1-4)]Man(a1-3)[Fuc(a1-2)Gal(b1-4)GlcNAc(b1-2)Man(a1-6)]Man(b1-4)GlcNAc(b1-4)GlcNAc", "method_in_brief": "as §1"}, "[3]": {"target": "Fuc(a1-2)Gal(b1-4)[Fuc(a1-3)]GlcNAc(b1-2)[Fuc(a1-2)Gal(b1-4)[Fuc(a1-3)]GlcNAc(b1-4)]Man(a1-3)[Fuc(a1-2)Gal(b1-4)[Fuc(a1-3)]GlcNAc(b1-2)Man(a1-6)]Man(b1-4)GlcNAc(b1-4)GlcNAc", "method_in_brief": "as §1"}, "[4]": {"target": "Fuc(a1-2)[GalNAc(a1-3)]Gal(b1-4)[Fuc(a1-3)]GlcNAc", "method_in_brief": "as §1"}, "[5]": {"target": "Fuc(a1-3)[Gal(b1-4)]GlcNAc", "method_in_brief": "as §1"}, "[6]": {"target": "Fuc(a1-3)[Gal(b1-4)]GlcNAc(b1-2)Man(a1-3)[Fuc(a1-3)[Gal(b1-4)]GlcNAc(b1-2)Man(a1-6)]Man(b1-4)GlcNAc(b1-4)GlcNAc", "method_in_brief": "as §1"}, "Gal(a1-3)Gal(b1-4)GlcNAc": {"target": "Gal(a1-3)Gal(b1-4)GlcNAc", "method_in_brief": "as §1"}, "[7]": {"target": "Gal(a1-3)Gal(b1-4)[Fuc(a1-3)]GlcNAc", "method_in_brief": "as §1"}, "Gal(b1-3)Gal": {"target": "Gal(b1-3)Gal", "method_in_brief": "as §1"}, "[8]": {"target": "Gal(b1-4)GlcNAc(b1-2)Man(a1-3)[Man(a1-6)]Man(b1-4)GlcNAc(b1-4)GlcNAc", "method_in_brief": "as §1"}, "[9]": {"target": "Gal(b1-4)GlcNAc(b1-3)[GlcNAc(b1-6)]Gal(b1-4)GlcNAc", "method_in_brief": "as §1"}, "[10]": {"target": "Gal(b1-4)GlcNAc(b1-6)GalNAc", "method_in_brief": "as §1"}, "Gal(b1-6)Gal": {"target": "Gal(b1-6)Gal", "method_in_brief": "as §1"}, "Gal6S(b1-4)Glc6S": {"target": "Gal6S(b1-4)Glc6S", "method_in_brief": "as §1"}, "GalNAc(a1-3)GalNAc": {"target": "GalNAc(a1-3)GalNAc", "method_in_brief": "as §1"}, "GlcA(b1-3)GlcNAc": {"target": "GlcA(b1-3)GlcNAc", "method_in_brief": "as §1"}, "[11]": {"target": "GlcNAc(b1-3)Gal(b1-3)GalNAc", "method_in_brief": "as §1"}, "[12]": {"target": "GlcNAc(b1-3)[GlcNAc(b1-6)]Gal(b1-4)GlcNAc", "method_in_brief": "as §1"}, "[13]": {"target": "GlcNAc(b1-3)[GlcNAc(b1-6)]GalNAc", "method_in_brief": "as §1"}, "Man(a1-2)Man(a1-3)Man": {"target": "Man(a1-2)Man(a1-3)Man", "method_in_brief": "as §1"}, "Man(b1-4)GlcNAc": {"target": "Man(b1-4)GlcNAc", "method_in_brief": "as §1"}, "[14]": {"target": "Neu5Ac(a2-3)Gal(b1-3)GalNAc6S", "method_in_brief": "as §1"}, "[15]": {"target": "Neu5Ac(a2-3)Gal(b1-3)GlcNAc", "method_in_brief": "as §1"}, "[16]": {"target": "Neu5Ac(a2-3)Gal(b1-3)[Neu5Ac(a2-3)Gal(b1-4)]GlcNAc", "method_in_brief": "as §1"}, "[17]": {"target": "Neu5Ac(a2-3)Gal(b1-3)[Neu5Ac(a2-6)]GalNAc", "method_in_brief": "as §1"}, "[18]": {"target": "Neu5Ac(a2-3)Gal(b1-4)GlcNAc(b1-2)Man", "method_in_brief": "as §1"}, "[19]": {"target": "Neu5Ac(a2-3)Gal(b1-4)GlcNAc6S", "method_in_brief": "as §1"}, "[20]": {"target": "Neu5Ac(a2-3)Gal(b1-4)[Fuc(a1-3)]GlcNAc(b1-3)Gal(b1-4)[Fuc(a1-3)]GlcNAc(b1-3)Gal(b1-4)[Fuc(a1-3)]GlcNAc", "method_in_brief": "as §1"}, "[21]": {"target": "Neu5Ac(a2-3)Gal6S(b1-4)GlcNAc", "method_in_brief": "as §1"}, "[22]": {"target": "Neu5Ac(a2-3)[Neu5Ac(a2-6)]GalNAc", "method_in_brief": "as §1"}, "[23]": {"target": "Neu5Ac(a2-6)GalNAc(b1-4)GlcNAc6S", "method_in_brief": "as §1"}, "[24]": {"target": "Neu5Ac9Ac(a2-3)Gal(b1-4)GlcNAc", "method_in_brief": "as §1"}},
  "note": "The entries come from a sample that favours the strongest signals as a whole.",
  "data": [
    {"binder": "SpnanA (Streptococcus pneumoniae), P62575 (protein) MVIEKEDVETNASNGQRVDLSSELDKLKKLENATVHMEFKPDAKAPAFYNLFSVSSATKKDEYFTMAVYNNTATLEGRGSDGKQFYNNYNDAPLKVKPGQWNSVTFTVEKPTAELPKGRVRLYVNGVLSRTSLRSGNFIKDMPDVTHVQIGATKRANNTVWGSNLQIRNLTVYNRALTPEEVQKRS", "values": [
      {"measurement": "glycan array binding signal (z-score)", "setting": "[1]", "value": -0.237},
      {"measurement": "glycan array binding signal (z-score)", "setting": "Fuc(a1-2)Gal(b1-4)GlcNAc", "value": -0.29},
      {"measurement": "glycan array binding signal (z-score)", "setting": "[2]", "value": -0.131},
      {"measurement": "glycan array binding signal (z-score)", "setting": "[3]", "value": -0.066},
      {"measurement": "glycan array binding signal (z-score)", "setting": "[4]", "value": 0.018},
      {"measurement": "glycan array binding signal (z-score)", "setting": "[5]", "value": -0.28},
      {"measurement": "glycan array binding signal (z-score)", "setting": "[6]", "value": -0.169},
      {"measurement": "glycan array binding signal (z-score)", "setting": "Gal(a1-3)Gal(b1-4)GlcNAc", "value": -0.256},
      {"measurement": "glycan array binding signal (z-score)", "setting": "[7]", "value": -0.262},
      {"measurement": "glycan array binding signal (z-score)", "setting": "Gal(b1-3)Gal", "value": -0.211},
      {"measurement": "glycan array binding signal (z-score)", "setting": "[8]", "value": 0.687},
      {"measurement": "glycan array binding signal (z-score)", "setting": "[9]", "value": -0.29},
      {"measurement": "glycan array binding signal (z-score)", "setting": "[10]", "value": -0.295},
      {"measurement": "glycan array binding signal (z-score)", "setting": "Gal(b1-6)Gal", "value": -0.199},
      {"measurement": "glycan array binding signal (z-score)", "setting": "Gal6S(b1-4)Glc6S", "value": -0.104},
      {"measurement": "glycan array binding signal (z-score)", "setting": "GalNAc(a1-3)GalNAc", "value": -0.233},
      {"measurement": "glycan array binding signal (z-score)", "setting": "GlcA(b1-3)GlcNAc", "value": 6.22},
      {"measurement": "glycan array binding signal (z-score)", "setting": "[11]", "value": -0.164},
      {"measurement": "glycan array binding signal (z-score)", "setting": "[12]", "value": -0.211},
      {"measurement": "glycan array binding signal (z-score)", "setting": "[13]", "value": -0.222},
      {"measurement": "glycan array binding signal (z-score)", "setting": "Man(a1-2)Man(a1-3)Man", "value": -0.228},
      {"measurement": "glycan array binding signal (z-score)", "setting": "Man(b1-4)GlcNAc", "value": -0.307},
      {"measurement": "glycan array binding signal (z-score)", "setting": "[14]", "value": 3.01},
      {"measurement": "glycan array binding signal (z-score)", "setting": "[15]", "value": 3.08},
      {"measurement": "glycan array binding signal (z-score)", "setting": "[16]", "value": 6.34},
      {"measurement": "glycan array binding signal (z-score)", "setting": "[17]", "value": 3.24},
      {"measurement": "glycan array binding signal (z-score)", "setting": "[18]", "value": 2.64},
      {"measurement": "glycan array binding signal (z-score)", "setting": "[19]", "value": 3.89},
      {"measurement": "glycan array binding signal (z-score)", "setting": "[20]", "value": -0.268},
      {"measurement": "glycan array binding signal (z-score)", "setting": "[21]", "value": 2.91},
      {"measurement": "glycan array binding signal (z-score)", "setting": "[22]", "value": 2.61},
      {"measurement": "glycan array binding signal (z-score)", "setting": "[23]", "value": -0.062},
      {"measurement": "glycan array binding signal (z-score)", "setting": "[24]", "value": -0.089}
    ]}
  ]
}
